Reference: PubChem BioAssay (NCI)
About 79,000 compounds went through this panel and 15% of them were active in at least one assay; those are over-represented in the sample as a whole. Values without a mark were called inactive. Active and inactive are the calls of the source. No stated cut-off is given here; in the data, active means growth inhibition above about 70%; inactive means the rest.

Assays:
[1] = NCI Yeast Anticancer Drug Screen. Data for the rad50 strain (AID 155);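 further: 0% = growth of vehicle-only cultures of the same strain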; conditions: S. cerevisiae rad50 strain growth inhibition, active compounds read high
Outline: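 Yeast carrying a defined DNA repair defect were exposed to test compounds, and growth was compared with vehicle-treated controls to give percent inhibition.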

[2] = NCI Yeast Anticancer Drug Screen. Data for the mec2-1 strain (AID 157); conditions: S. cerevisiae mec2-1 strain, active compounds read high
Outline: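 Mutant yeast (mec2-1) grown with compound; growth inhibition relative to vehicle control reported.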

[3] = NCI Yeast Anticancer Drug Screen. Data for the sgs1 mgt1 strain (AID 161);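 further: 0% = growth of cultures given vehicle only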; conditions: S. cerevisiae sgs1 mgt1 strain, active compounds read high
Outline: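 Yeast cells carrying a defined DNA-repair defect were exposed to test compounds. Growth inhibition was measured relative to vehicle-treated controls.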

[4] = NCI Yeast Anticancer Drug Screen. Data for the cln2 rad14 strain (AID 165);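 further: 0% = growth equal to vehicle treated cultures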; conditions: S. cerevisiae cln2 rad14 strain, active compounds read high
Outline: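 Readout is yeast growth inhibition versus vehicle-treated controls, using a strain with cln2 and rad14 alterations exposed to compound.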

[5] = NCI Yeast Anticancer Drug Screen. Data for the bub3 strain (AID 167); conditions: S. cerevisiae bub3 mutant strain, active compounds read high
Outline: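 Compounds were applied to a genetically altered yeast strain carrying a cell-cycle control defect. Growth inhibition was scored against vehicle-treated controls.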

[6] = NCI Yeast Anticancer Drug Screen. Data for the mlh1 rad18 strain (AID 175); conditions: S. cerevisiae mlh1 rad18 strain growth inhibition, active compounds read high
Outline: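 Genetically defined yeast (DNA repair-deficient) exposed to compounds; growth inhibition determined relative to vehicle.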

[7] = at 5.0 µM (retest, dose inferred, filed as 0.5)
[8] = at 50.0 µM (retest, dose inferred, filed as 5.0)

Structure (SMILES): [Br][Pt+2][Br].[NH-]c1cccc(I)c1.[NH-]c1cccc(I)c1
- growth inhibition [1, 7]: 2%
- growth inhibition [1, 8]: 60%
- growth inhibition ([1]; at 50.0 µM): 39.5%
- growth inhibition [2, 7]: 1%
- growth inhibition [2, 8]: 31%
- growth inhibition ([2]; at 50.0 µM): 22.2%
- growth inhibition [3, 7]: 8%
- growth inhibition [3, 8]: 39%
- growth inhibition ([3]; at 50.0 µM): 30.8%
- growth inhibition [4, 7]: -1%
- growth inhibition [4, 8]: 27%
- growth inhibition ([4]; at 50.0 µM): 12.6%
- growth inhibition [5, 7]: 1%
- growth inhibition [5, 8]: -5%
- growth inhibition ([5]; at 50.0 µM): 3.25%
- growth inhibition [6, 7]: 5%
- growth inhibition [6, 8]: 81% (active)
- growth inhibition ([6]; at 50.0 µM): 88.8% (active)

Structure (SMILES): CC(=O)NC1=C(Sc2ccc(C)cc2)C(=O)c2ccccc2C1=O
- growth inhibition [1, 7]: 63%
- growth inhibition [1, 8]: 98% (active)
- growth inhibition ([1]; at 50.0 µM): 54.4%
- growth inhibition [2, 7]: 96% (active)
- growth inhibition [2, 8]: 99% (active)
- growth inhibition ([2]; at 50.0 µM): 10.1%
- growth inhibition [3, 7]: 72% (active)
- growth inhibition [3, 8]: 95% (active)
- growth inhibition ([3]; at 50.0 µM): 29.8%
- growth inhibition [4, 7]: 35%
- growth inhibition [4, 8]: 97% (active)
- growth inhibition ([4]; at 50.0 µM): -32.6%
- growth inhibition [5, 7]: 67%
- growth inhibition [5, 8]: 98% (active)
- growth inhibition ([5]; at 50.0 µM): 42%
- growth inhibition [6, 7]: 99% (active)
- growth inhibition [6, 8]: 99% (active)
- growth inhibition ([6]; at 50.0 µM): 23.1%

Structure (SMILES): N#CC1(C#N)C2C=CC(c3coc4cccc2c34)C1(C#N)C#N (configuration not stated)
- growth inhibition [1, 7]: 29%
- growth inhibition [1, 8]: 37%
- growth inhibition ([1]; at 50.0 µM): 35.6%
- growth inhibition [2, 7]: 17%
- growth inhibition [2, 8]: 27%
- growth inhibition ([2]; at 50.0 µM): 35.9%
- growth inhibition [3, 7]: 32%
- growth inhibition [3, 8]: 37%
- growth inhibition ([3]; at 50.0 µM): 75% (active)
- growth inhibition [4, 7]: 19%
- growth inhibition [4, 8]: 27%
- growth inhibition ([4]; at 50.0 µM): 19.2%
- growth inhibition [5, 7]: 22%
- growth inhibition [5, 8]: 47%
- growth inhibition ([5]; at 50.0 µM): 58.2%
- growth inhibition [6, 7]: 26%
- growth inhibition [6, 8]: 47%
- growth inhibition ([6]; at 50.0 µM): 57.9%

Structure (SMILES): CCOC(=O)/C=C\c1c(Cl)n(-c2ccccc2)c(=O)n(-c2ccccc2)c1=O
- growth inhibition [1, 7]: 31%
- growth inhibition [1, 8]: 98% (active)
- growth inhibition ([1]; at 50.0 µM): 87.7% (active)
- growth inhibition [2, 7]: 24%
- growth inhibition [2, 8]: 99% (active)
- growth inhibition ([2]; at 50.0 µM): 90.5% (active)
- growth inhibition [3, 7]: 23%
- growth inhibition [3, 8]: 99% (active)
- growth inhibition ([3]; at 50.0 µM): 89.8% (active)
- growth inhibition [4, 7]: 26%
- growth inhibition [4, 8]: 99% (active)
- growth inhibition ([4]; at 50.0 µM): 90.3% (active)
- growth inhibition [5, 7]: 31%
- growth inhibition [5, 8]: 99% (active)
- growth inhibition ([5]; at 50.0 µM): 85.6% (active)
- growth inhibition [6, 7]: 27%
- growth inhibition [6, 8]: 98% (active)
- growth inhibition ([6]; at 50.0 µM): 92.3% (active)
